PubChem BioAssay (NCI)
Compounds without any hit were thinned out: in the full panel of roughly 79,000, 15% have a hit. Unmarked numbers belong to inactive results. Cut-off read from the data, not from the text of the source: active = growth inhibition above about 70%; inactive = the rest.

Assay: NCI Yeast Anticancer Drug Screen. Data for the mlh1 strain (AID 171);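 note: 0% = growth of vehicle-treated control cultures of the same strain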
Conditions: S. cerevisiae mlh1 strain growth inhibition; at 1.2 µM; stronger effect = higher value
How it was run: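 Inhibition values reflect reduced yeast growth in the presence of compound, referenced to vehicle controls, using a strain chosen for its alteration in DNA repair or cell cycle control.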
In the case of `CC(CN(C)C)C(=O)/C=C/c1ccc(Cl)c(Cl)c1` (configuration not stated), the growth inhibition was 4%.
For `CCCCCCNCCCNc1c2cc(OC)ccc2nc2cccc([N+](=O)[O-])c12`, the growth inhibition was 4%.
Work on `NC(=S)N1N=C2c3ccccc3CC[C@H]2[C@@H]1c1ccc(Cl)cc1` yielded a growth inhibition of 2%.
Compound `C/C(=N/NC(=S)Nc1ccccc1C)c1ccccn1` has a growth inhibition of -6%.
In the case of `O=C1/C(=C/c2ccc(Cl)c(Cl)c2)CNC/C1=C\c1ccc(Cl)c(Cl)c1`, the growth inhibition was 5%.
With `CC(C)OP(=O)(OC(C)C)C(=NCCO)NNc1ccc([N+](=O)[O-])cc1` the growth inhibition was -18%.
In the case of `N#CCC(=O)N/N=C(\c1ccccc1)C(c1ccccc1)C1(O)C(=O)Nc2c(Cl)ccc(Cl)c21` (configuration not stated), the growth inhibition was 0%.
Compound `CC(C)(CN1CCCCC1)C(=O)CC(SCCS(=O)(=O)O)c1ccccc1` (configuration not stated) has a growth inhibition of 0%.
With `COC1=CCC23C(=O)C=CC(=O)C2(C1)C(=O)c1ccccc1C3=O` (configuration not stated) the growth inhibition was -11%.
`CCCCN(CCCC)c1ccc(N=Nc2ccc(S(=O)(=O)O)cc2)cc1` gave a growth inhibition of 1%.
For `c1ccc2nc3c(nc2c1)sc1ccccc13`, the growth inhibition was 4%.
For `O=C1c2ccccc2-c2ccc(N=Cc3ccccc3)cc21`, the growth inhibition was -2%.
Work on `CNC(=S)N/N=C(/C)CCC/C(C)=N/NC(=S)NC` yielded a growth inhibition of -2%.
`Nc1ccc(/C=C/c2ccc3cccnc3c2)cc1` showed a growth inhibition of -1%.
Work on `COc1ccc2c3c1OC(C)C31CC(=O)CCC1CC2` (configuration not stated) yielded a growth inhibition of -6%.
Work on `CCOC(=O)Nc1ccc(C)c(NC(=O)OCC)c1` yielded a growth inhibition of 3%.
`CCN(CC)CCNc1ccc2nc(C)n3c4ccc(OC)cc4c(=O)c1c23` showed a growth inhibition of 36%.
